# Source: PubChem BioAssay AID1508601 (ICCB-Longwood Screening Facility, Harvard Medical School, 2020)
# In all, about 5,700 compounds went through this assay and about 85 (1%) were called active. Cut-off read from the data, not from the text of the source: active = p53-positive nuclei above about 36% (passing the limit was not always enough); inactive = the rest. Shown is part of a subset that was picked to be rich in actives.
# Tests used:
# [1] = nuclear p53 accumulation, HPV+ cells – imaging, p53-positive nuclei imaging, 24 h, 48 h (AID 1508601); details: 24/48 h
# [2] = target: Cellular tumor antigen p53 (Homo sapiens) (UniProt P04637); test: as above; details: 24/48 h, stronger effect = higher value
# [3] = measured here: cell number at 24 h, Library stock concentration: 10 mM
# [4] = measured here: cell number at 48 h, Library stock concentration: 10 mM
# [5] = Library stock concentration: 10 mM
# [6] = measured here: p53 positive nuclei at 24 h, Library stock concentration: 10 mM
# Chain of Cellular tumor antigen p53 (Homo sapiens) (P04637 whole entry, looked up): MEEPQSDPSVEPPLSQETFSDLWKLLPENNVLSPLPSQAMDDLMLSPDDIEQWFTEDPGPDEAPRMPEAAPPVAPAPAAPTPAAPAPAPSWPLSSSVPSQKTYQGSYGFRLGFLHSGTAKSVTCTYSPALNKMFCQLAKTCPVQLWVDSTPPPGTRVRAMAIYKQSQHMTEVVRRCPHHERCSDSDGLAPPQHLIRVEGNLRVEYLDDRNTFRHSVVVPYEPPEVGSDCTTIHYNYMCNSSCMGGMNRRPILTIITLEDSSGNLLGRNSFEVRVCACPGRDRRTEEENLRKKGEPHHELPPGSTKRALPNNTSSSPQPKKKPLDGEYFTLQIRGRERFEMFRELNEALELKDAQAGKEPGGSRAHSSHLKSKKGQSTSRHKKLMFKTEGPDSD
smiles,measurement,setting,value
CCCCCCCCCCCCCC=CC(O)C(CO)N(C)C (stereo unspecified),"nuclei count, normalised","[1]; measured here: cell number at 24 h, Library stock concentration: 500 nM",120%
same,"nuclei count, normalised","[1]; measured here: cell number at 24 h, Library stock concentration: 1.5 uM",110%
same,"nuclei count, normalised","[1]; measured here: cell number at 24 h, Library stock concentration: 4.6 uM",117%
same,"nuclei count, normalised","[1]; measured here: cell number at 24 h, Library stock concentration: 13.7 uM",108%
same,"nuclei count, normalised","[1]; measured here: cell number at 24 h, Library stock concentration: 41 uM",110%
same,"nuclei count, normalised","[1]; measured here: cell number at 24 h, Library stock concentration: 123 uM",122%
same,"nuclei count, normalised","[1]; measured here: cell number at 24 h, Library stock concentration: 370 uM",122%
same,"nuclei count, normalised","[1]; measured here: cell number at 24 h, Library stock concentration: 1.111 mM",118%
same,"nuclei count, normalised","[1]; measured here: cell number at 24 h, Library stock concentration: 3.333 mM",102%
same,"nuclei count, normalised",[1]; [3],35.8%
same,"nuclei count, normalised","[1]; measured here: cell number at 48 h, Library stock concentration: 500 nM",115%
same,"nuclei count, normalised","[1]; measured here: cell number at 48 h, Library stock concentration: 1.5 uM",109%
same,"nuclei count, normalised","[1]; measured here: cell number at 48 h, Library stock concentration: 4.6 uM",107%
same,"nuclei count, normalised","[1]; measured here: cell number at 48 h, Library stock concentration: 13.7 uM",107%
same,"nuclei count, normalised","[1]; measured here: cell number at 48 h, Library stock concentration: 41 uM",110%
same,"nuclei count, normalised","[1]; measured here: cell number at 48 h, Library stock concentration: 123 uM",114%
same,"nuclei count, normalised","[1]; measured here: cell number at 48 h, Library stock concentration: 370 uM",116%
same,"nuclei count, normalised","[1]; measured here: cell number at 48 h, Library stock concentration: 1.111 mM",112%
same,"nuclei count, normalised","[1]; measured here: cell number at 48 h, Library stock concentration: 3.333 mM",109%
same,"nuclei count, normalised",[1]; [4],22.2%
same,"p53-positive nuclei, normalised",[2]; Library stock concentration: 500 nM,-0.17% (inactive)
same,"p53-positive nuclei, normalised",[2]; Library stock concentration: 1.5 uM,-0.126% (inactive)
same,"p53-positive nuclei, normalised",[2]; Library stock concentration: 4.6 uM,-0.0366% (inactive)
same,"p53-positive nuclei, normalised",[2]; Library stock concentration: 13.7 uM,-0.121% (inactive)
same,"p53-positive nuclei, normalised",[2]; Library stock concentration: 41 uM,-0.00454% (inactive)
same,"p53-positive nuclei, normalised",[2]; Library stock concentration: 123 uM,-0.0524% (inactive)
same,"p53-positive nuclei, normalised",[2]; Library stock concentration: 370 uM,0.0673% (inactive)
same,"p53-positive nuclei, normalised",[2]; Library stock concentration: 1.111 mM,-0.00344% (inactive)
same,"p53-positive nuclei, normalised",[2]; Library stock concentration: 3.333 mM,-0.0281% (inactive)
same,"p53-positive nuclei, normalised",[2]; [5],3.77% (inactive)
same,"p53-positive nuclei, normalised","[2]; measured here: p53 positive nuclei at 24 h, Library stock concentration: 500 nM",-0.148%
same,"p53-positive nuclei, normalised","[2]; measured here: p53 positive nuclei at 24 h, Library stock concentration: 1.5 uM",-0.148%
same,"p53-positive nuclei, normalised","[2]; measured here: p53 positive nuclei at 24 h, Library stock concentration: 4.6 uM",-0.148%
same,"p53-positive nuclei, normalised","[2]; measured here: p53 positive nuclei at 24 h, Library stock concentration: 13.7 uM",-0.019%
same,"p53-positive nuclei, normalised","[2]; measured here: p53 positive nuclei at 24 h, Library stock concentration: 41 uM",-0.0213%
same,"p53-positive nuclei, normalised","[2]; measured here: p53 positive nuclei at 24 h, Library stock concentration: 123 uM",-0.148%
same,"p53-positive nuclei, normalised","[2]; measured here: p53 positive nuclei at 24 h, Library stock concentration: 370 uM",-0.0899%
same,"p53-positive nuclei, normalised","[2]; measured here: p53 positive nuclei at 24 h, Library stock concentration: 1.111 mM",-0.0918%
same,"p53-positive nuclei, normalised","[2]; measured here: p53 positive nuclei at 24 h, Library stock concentration: 3.333 mM",-0.0113%
same,"p53-positive nuclei, normalised",[2]; [6],3.53%
c1cc(NCCc2c[nH]c3ccccc23)cc(Nc2ccncc2)c1,"nuclei count, normalised","[1]; measured here: cell number at 24 h, Library stock concentration: 80 uM",103%
same,"nuclei count, normalised","[1]; measured here: cell number at 24 h, Library stock concentration: 400 uM",107%
same,"nuclei count, normalised","[1]; measured here: cell number at 24 h, Library stock concentration: 2 mM",107%
same,"nuclei count, normalised",[1]; [3],91.3%
same,"nuclei count, normalised","[1]; measured here: cell number at 48 h, Library stock concentration: 80 uM",101%
same,"nuclei count, normalised","[1]; measured here: cell number at 48 h, Library stock concentration: 400 uM",107%
same,"nuclei count, normalised","[1]; measured here: cell number at 48 h, Library stock concentration: 2 mM",108%
same,"nuclei count, normalised",[1]; [4],77.6%
same,"p53-positive nuclei, normalised",[2]; Library stock concentration: 80 uM,-0.0385% (inactive)
same,"p53-positive nuclei, normalised",[2]; Library stock concentration: 400 uM,-0.0904% (inactive)
same,"p53-positive nuclei, normalised",[2]; Library stock concentration: 2 mM,-0.152% (inactive)
same,"p53-positive nuclei, normalised",[2]; [5],-0.0614% (inactive)
same,"p53-positive nuclei, normalised","[2]; measured here: p53 positive nuclei at 24 h, Library stock concentration: 80 uM",-0.148%
same,"p53-positive nuclei, normalised","[2]; measured here: p53 positive nuclei at 24 h, Library stock concentration: 400 uM",-0.0802%
same,"p53-positive nuclei, normalised","[2]; measured here: p53 positive nuclei at 24 h, Library stock concentration: 2 mM",0.142%
same,"p53-positive nuclei, normalised",[2]; [6],-0.0614%
